In PubChem BioAssay (NCI) one finds growth data, which are given here for eleven compounds.

Where “and” joins values, the source holds several entries; their conditions need not be identical. Equal entries are not always repeated. The panel holds about 83,000 compounds, 20% with a hit somewhere; the sample as a whole holds those more often.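 Assay: single dose, 48 h. Readout: percent growth (0 = no net growth; negative = cell death). Active: <10.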 Values without a mark were called inactive. Calls of active or inactive are those of the source.

Holding throughout (assay): NCI-60 one-dose screen, 48 h (100 = growth as untreated, 0 = no growth, -100 = all killed)
Assay [1] relates to DU-145 prostate.
The test system of assay [2] is K-562 leukemia.
The subject of assay [3] is MALME-3M melanoma.
In assay [4] the test system is MDA-MB-231 breast.
For assay [5], the system named is RXF 393 renal.
Assay [6] deals with SF-268 CNS.
Assay [7] has as its system SF-295 CNS.
Assay [8] concerns SF-539 CNS.
Assay [9] concerns UACC-257 melanoma.
For assay [10], the system named is M14 melanoma.

For the compound `CON1CCC[C@]2(C)[C@H]3CC[C@@H]4[C@H]5[C@@H](O)C(C)(C)CC[C@]5(CO)CC[C@@]4(C)[C@]3(C)CC[C@H]2C1(C)C`, the growth in assay [1] (10 µM unless noted) is 99%; in [2] (10 µM unless noted), 87%; in assay [3] (10 µM unless noted) it was 110%; in [4] (10 µM unless noted), 90.5%; in assay [5] (10 µM unless noted) it was 112%; in [6] (10 µM unless noted), 100%. Also, the growth in [7] (10 µM unless noted) is 102%; in assay [8] (10 µM unless noted) it was 106%; in assay [9] (10 µM unless noted), 97.5%; in assay [10] (10 µM unless noted) it was 99.6%.
Turning to `O=C(Nc1ccc2ccccc2c1)c1cc2ccccc2cc1O`, the growth in [1] (10 µM unless noted) was 13.3%; in assay [2] (10 µM unless noted), 71.1%; in assay [3] (10 µM unless noted), 58.5%; in assay [4] (10 µM unless noted), 104%; in [5] (10 µM unless noted) it was 115%; in [6] (10 µM unless noted), 7.54% (active). In addition, the growth in [7] (10 µM unless noted) was 128%; in [8] (10 µM unless noted) it was 105%; in assay [9] (10 µM unless noted) it was 85.6%; in assay [10] (10 µM unless noted), 99%.
Turning to `COc1nc(=O)n(C2C=CC(=O)O2)cc1F` (stereo not given), the growth in assay [1] (10 µM unless noted) was 81.1%; in assay [2] (10 µM unless noted), 40.8%; in assay [3] (10 µM unless noted) it was 45.5%; in assay [4] (10 µM unless noted) it was 100%; in assay [5] (10 µM unless noted), 80.7%; in [6] (10 µM unless noted), 85.7%. Moreover, the growth in assay [7] (10 µM unless noted) is 98.2%; in [8] (10 µM unless noted), 99.1%; in [9] (10 µM unless noted) it was 88.8%; in assay [10] (10 µM unless noted), 69.9%.
Regarding `CCOC(=O)n1cc(-c2nonc2-c2cn(C)c3ccc(OC)cc23)c2cc(F)ccc21`, the growth in assay [1] (10 µM unless noted) is 92.7%; in assay [2] (10 µM unless noted), 67.7%; in assay [3] (10 µM unless noted) it was 81.9%; in [4] (10 µM unless noted), 71.4%; in assay [5] (10 µM unless noted), 89.6%; in assay [6] (10 µM unless noted), 83.1%. Also, the growth in assay [7] (10 µM unless noted) was 60.8%; in assay [8] (10 µM unless noted), 86.1%; in assay [9] (10 µM unless noted), 74.5%; in [10] (10 µM unless noted), 83.9%.
On to `CC(=O)OC[C@]12CCC(C)(C)C=C1[C@H]1CC[C@@H]3[C@@]4(C)CCCNC(C)(C)[C@@H]4CC[C@@]3(C)[C@]1(C)CC2`, for which the growth in assay [1] (10 µM unless noted) was 87.4%; in [2] (10 µM unless noted), 14.2%; in assay [3] (10 µM unless noted) it was 41.9%; in [4] (10 µM unless noted), 82.1%; in assay [5] (10 µM unless noted), 89.2%; in [6] (10 µM unless noted) it was 81.2%. Besides, the growth in [7] (10 µM unless noted) was 100%; in assay [8] (10 µM unless noted), 95.2%; in assay [9] (10 µM unless noted) it was 31.9%; in assay [10] (10 µM unless noted), 64.8%.
For `COc1ccccc1/C=C1\COc2ccc(O)c(O)c2C1=O`, the growth in assay [1] (10 µM unless noted) is 5.75% (active); in assay [2] (10 µM unless noted) it was 2.89% (active); in assay [3] (10 µM unless noted), 6.18% (active); in [4] (10 µM unless noted), 17.4%; in assay [5] (10 µM unless noted) it was 36.6%; in [6] (10 µM unless noted), 32%. In addition, the growth is 90.8% in [7] (10 µM unless noted), -23.5% (active) in assay [8] (10 µM unless noted), 33.6% in assay [9] (10 µM unless noted) and 29% in assay [10] (10 µM unless noted).
Consider `CC(=O)/C=C/c1ccc(OCc2ccc(C(C)(C)C)cc2)cc1`, for which the growth in assay [1] (10 µM) was 89%; in assay [1] (100 µM), 61%; in assay [2] (10 µM), 39.1%; in assay [2] (100 µM), 13.4%; in assay [3] (10 µM), 86.4%; in [3] (100 µM) it was 29%. Further, the growth was 84.2% in assay [4] (10 µM); -39.2% (active) in assay [4] (100 µM); 94.6% in [5] (10 µM); 1.8% (active) in assay [5] (100 µM); 94.2% in assay [6] (10 µM); 42.3% in assay [6] (100 µM). Also, the growth in assay [7] (10 µM) was 69.6%; in [7] (100 µM), 27.2%; in assay [8] (10 µM), 78.4%; in [8] (100 µM) it was 34.1%; in [9] (10 µM) it was 70.6%; in assay [9] (100 µM) it was 2.75% (active). The growth in [10] (10 µM) is 67%; in assay [10] (100 µM) it was 10.5%.
On to `CC(=O)Nc1c(I)c(NC(C)=O)c(I)c(C(=O)O)c1I`, for which the growth in assay [1] (10 µM unless noted) is 115% and 142%; in assay [2] (10 µM unless noted), 69.4%; in [3] (10 µM unless noted) it was 93.7% and 84.5%; in assay [4] (10 µM unless noted) it was 105% and 117%; in assay [5] (10 µM unless noted), 113% and 25.5%; in assay [6] (10 µM unless noted), 107% and 120%. The growth is 90.4% and 104% in assay [7] (10 µM unless noted); 99.3% and 99.7% in [8] (10 µM unless noted); 105% in [9] (10 µM unless noted); 95.9% and 104% in assay [10] (10 µM unless noted).
Regarding `O=C(/C=C/C12c3ccccc3C(c3ccccc31)C1C(=O)NC(=O)C12)c1ccncc1` (stereo not given), the growth in assay [1] (10 µM unless noted) was 13%; in [2] (10 µM unless noted), 6.6% (active); in assay [3] (10 µM unless noted) it was 37.1%; in [4] (10 µM unless noted) it was 15%; in assay [5] (10 µM unless noted) it was 13.4%; in assay [6] (10 µM unless noted), 10.2%. Further, the growth in assay [7] (10 µM unless noted) was 28.4%; in [8] (10 µM unless noted) it was 5.79% (active); in assay [9] (10 µM unless noted), 32.3%; in assay [10] (10 µM unless noted), 20.3%.
Turning to `COc1ccc(-c2nc(Cl)c3c(C)nn(-c4ccc(F)cc4)c3n2)cc1`, the growth in assay [1] (10 µM unless noted) is 111%; in assay [2] (10 µM unless noted) it was 100%; in assay [3] (10 µM unless noted) it was 115%; in [4] (10 µM unless noted), 106%; in assay [5] (10 µM unless noted) it was 122%; in assay [6] (10 µM unless noted), 106%. Further, the growth was 107% in assay [7] (10 µM unless noted), 111% in assay [8] (10 µM unless noted), 91.9% in assay [9] (10 µM unless noted) and 100% in [10] (10 µM unless noted).
Turning to `Cn1cc(-c2nonc2-c2cn(C)c3ccc(Br)cc23)c2ccccc21`, the growth was 53% in assay [1] (10 µM unless noted); 13.3% in [2] (10 µM unless noted); 30.2% in assay [3] (10 µM unless noted); 45.5% in assay [4] (10 µM unless noted); 42.4% in assay [5] (10 µM unless noted); 37.3% in assay [6] (10 µM unless noted). Besides, the growth in assay [7] (10 µM unless noted) is 16.4%; in assay [8] (10 µM unless noted), -0.366% (active); in [9] (10 µM unless noted), 49.5%; in assay [10] (10 µM unless noted) it was 17.7%.
